# From PubChem BioAssay AID463173 (ICCB-Longwood Screening Facility, Harvard Medical School, 2010)
# The whole screen tested about 52,000 compounds, of which about 4,300 (8.3%) were called active. Cut-off read from the data, not from the text of the source: active = survival mostly below about 52% (no sharp cut-off); inactive = mostly above about 56%. This excerpt belongs to a sample that is enriched for actives.
# Test system: DeltatarO mutant
# Assay: S. aureus survival, RN4220 and DeltatarO strains – OD600, teichoic acid synthesis inhibitors, primary screen (AID 463173)
# Conditions: S. aureus RN4220 wild type/DeltatarO growth, OD600, 18 h, stronger effect = lower value, screened at 18.75 µg/mL (by protocol)
row,SMILES,survival
1,CCOC(=O)c1ccc(NC(=O)CC2C(=O)OCCN2CC)cc1 (configuration not stated),61% (inactive)
2,COc1ccc2cc(-c3nc(Cl)c4c5c(sc4n3)CC(C)CC5)c(=O)oc2c1 (configuration not stated),77% (active)
3,C=CCSc1nnc(-c2ccccc2)n1-c1ccccc1,103% (inactive)
4,COc1ccc(C(c2c(C)n(C)n(-c3ccccc3)c2=O)c2c(C)n(C)n(-c3ccccc3)c2=O)cc1O,84% (inactive)
5,CCC1CN(S(=O)(=O)c2cc(-c3cc(C)no3)ccc2OC)c2cc(C)ccc2O1 (configuration not stated),109% (inactive)
6,COc1cccc2c1Oc1ncccc1N(C(=O)CCC(=O)NCc1ccc(OC(C)C)cc1)C2,83% (inactive)
7,Cc1ccc(NC(=O)CSc2nc(=O)n(CCCN(C)C)c3c2CCC3)cc1F,71% (inactive)
8,COc1ccc(NC(=O)CSc2nc3ccccc3n2Cc2cccc(OC)c2)cc1,134% (inactive)
9,Cc1ccc(CN2c3ccccc3-c3nc(SCC(=O)Nc4c(C)cc(C)cc4C)ncc3S2(=O)=O)cc1,128% (inactive)
10,CCN(C(=O)Cn1c(=O)n(CCCS(=O)(=O)C2CCCCC2)c(=O)c2ccccc21)c1cccc(C)c1,87% (inactive)
11,COc1ccc2c(c1)CCc1c(C(=O)Nc3c(C)nn(Cc4c(Cl)cccc4Cl)c3C)noc1-2,114% (inactive)
12,COc1ccc(C(=O)N2CCC(c3ccncc3)CC2)cc1OC,-5% (active)
13,COC(=O)c1ccc2nc(C)cc(Nc3ccc(O)cc3)c2c1,186% (inactive)
14,COc1ccc(-c2cc(C)no2)cc1S(=O)(=O)N1CC(C)Oc2ccccc21 (configuration not stated),-5% (active)
15,CCN1CCN(c2cc3c(cc2F)c(=O)c(S(=O)(=O)c2cc(C)cc(C)c2)cn3CC)CC1,-1% (active)
16,Cc1ccc(S(=O)(=O)N2CCc3cc(C(=O)Nc4ccc(C)c(C)c4)ccc32)cc1,60% (inactive)
17,CCCCCn1c(=O)[nH]c2cc(C(=O)N3CCN(c4cccc(C(F)(F)F)c4)CC3)ccc2c1=O,66% (inactive)
18,Cn1c(=O)c2c(nc(SCC(=O)Nc3ccccc3F)n2Cc2ccccc2F)n(C)c1=O,65% (inactive)
19,Cc1nnsc1C(=O)Oc1ccc(C#N)cc1,89% (inactive)
20,CC(=O)c1ccc(NC(=O)c2nc(-c3ccccc3)n(-c3ccccc3Cl)n2)cc1,64% (inactive)
21,CN1C(=O)N(C)C2(CC1(C)C)CC(C)(C)N(C)C(=O)N2C,102% (inactive)
22,COc1ccc(-c2nc(CSCC(=O)N3CCN(c4ccccc4F)CC3)c(C)o2)cc1,35% (active)

row,SMILES,survival
1,COc1cc(C(=O)NCc2nc(-c3ccc(Cl)cc3)no2)cc(OC)c1OC,59% (inactive)
2,O=C(NC1CCCCC1)c1ccc(CSc2nc3cccnc3n2Cc2cccc(F)c2)cc1,83% (inactive)
3,CCC(C)(C)n1nnnc1CN(Cc1ccc(Cl)cc1)CC1CCCO1 (configuration not stated),76% (inactive)
4,CCc1ccc(C(=O)CC2(O)C(=O)N(Cc3ccc(C)cc3)c3ccccc32)cc1 (configuration not stated),57% (inactive)
5,CCN(C(=O)CCS(=O)(=O)c1cccc2nsnc12)c1cccc(C)c1,74% (inactive)
6,CC(=O)Nc1ccc(NC(=O)C(c2ccccc2)N2Cc3ccccc3C2=O)cc1 (configuration not stated),119% (inactive)
7,Cc1ccc(-c2noc(-c3cccnc3NCc3ccco3)n2)cc1,65% (inactive)
8,CSc1cccc(NS(=O)(=O)c2cn(C)c(C)n2)c1,75% (inactive)
9,Cc1cccc(OCC(=O)Nc2cccc(OCc3cc(=O)n4cccc(C)c4n3)c2)c1,109% (inactive)
10,CCC(=O)N1CCc2cc(Br)cc(S(=O)(=O)CCC(=O)NCCc3ccc(Cl)cc3)c21,70% (inactive)
11,CC(C)c1ccc(Nc2c(-c3ccc(N(C)C)cc3)nc3cnccn23)cc1,43% (active)
12,Cc1ccc(C)c(Oc2nc3c(c(=O)n(C)c(=O)n3C)n2Cc2ccccc2)c1,32% (active)
13,Cc1nn(-c2ccccc2)c(Cl)c1C(N)=O,73% (inactive)
14,COc1ccc(-n2nc3cc(C)c(NC(=O)c4ccc(C)cc4C)cc3n2)cc1Cl,83% (inactive)
15,O=C(Nc1ccc(S(=O)(=O)N2CCC(c3nc4ccccc4s3)CC2)cc1)c1ccccc1,104% (inactive)
16,Cc1ccc(CCNC(=O)c2ccc(CS(=O)(=O)Cc3ccccc3F)o2)cc1,72% (inactive)
17,Cc1ccc(C)c(N2CCN(C(=O)CCn3c(=O)c4cccn4c4cccnc43)CC2)c1,58% (inactive)
18,O=C(Cn1nc(-c2ccc(Cl)cc2)c2ccccc2c1=O)Nc1cccc(C(F)(F)F)c1,34% (active)
19,O=C(Cn1ccn(-c2cccc(Cl)c2)c(=O)c1=O)c1ccc(F)cc1,59% (inactive)
20,CCc1c(C)sc(NC(=O)c2cc(-c3cccc(Cl)c3)on2)c1C#N,69% (inactive)
21,CCC(Cc1ccccc1)NC(=O)c1cccc(Nc2nc3ccccc3nc2-n2nc(C)cc2C)c1 (configuration not stated),63% (inactive)
22,Cc1cc(N2CCN(C)CC2)nc2ccc(NC(=O)c3ccccc3F)cc12,122% (inactive)

row,SMILES,survival
1,CCOC(=O)c1ccccc1NC(=O)CSc1nnc(CC)n2c1cc1occc12,63% (inactive)
2,COc1ccc(-c2nc3c4ccccc4n(CC(=O)Nc4cc(F)ccc4F)c(=O)n3n2)cc1,84% (inactive)
3,COc1ccc(CCN2C(=O)c3[nH]nc(-c4ccccc4O)c3C2c2ccc(OC)c(OC)c2)cc1 (configuration not stated),45% (active)
4,CCOC(=O)c1ccc(NC(=O)C(=O)NCc2ccco2)cc1,63% (inactive)
5,Cc1ccc(N2C(=O)c3n[nH]c(C)c3C2c2ccc(C(C)C)cc2)cc1 (configuration not stated),39% (active)
6,O=C(c1ccc2c(c1)OCO2)c1cn(Cc2ccc(Cl)cc2)c2ccc(F)cc2c1=O,55% (active)
7,CCCn1c2ccccc2c2cnn(CC(=O)NCC3CCN(Cc4ccc(F)cc4)CC3)c(=O)c21,68% (inactive)
8,O=C(NCc1ccco1)C(c1ccccc1)N(C(=O)Cn1nnc2ccccc21)C1CCCC1 (configuration not stated),105% (inactive)
9,COc1cccc(-c2cc(C(F)(F)F)nc(-n3nc(C)c(Br)c3C)n2)c1,41% (active)
10,O=C(Cn1c(-c2cccs2)cc2cc(Cl)ccc21)N1CCN(c2ccccc2)CC1,78% (inactive)
11,COc1ccc(-c2onc(C)c2C)cc1S(=O)(=O)N1CCC(C)CC1,70% (inactive)
12,CCOc1ccc(NC(=O)Cn2cc(S(=O)(=O)c3ccc(C)cc3)c(=O)c3cc(F)ccc32)cc1,74% (inactive)
13,Cc1nc2cc(-c3cccc(F)c3)nn2c(C)c1CCC(=O)Nc1ccccc1C(N)=O,61% (inactive)
14,COc1ccc(-c2nc3sc(CCNC(=O)c4cc(OC)c(OC)c(OC)c4)c(C)n3n2)cc1,83% (inactive)
15,CCOC(=O)c1c(Nc2cc(C)cc(C)c2)nnc(-c2ccccc2)c1-c1ccccc1,32% (active)
16,CCOc1ccc(CC(=O)NCCc2csc3nc(-c4ccccc4F)nn23)cc1,91% (inactive)
17,Cc1cc(C)n(-c2nnc(Nc3ccc(C(C)C)cc3)c3ccccc23)n1,80% (inactive)
18,COc1ccc(NC(=O)c2oc3ccccc3c2NC(=O)c2cccc(F)c2)c(OC)c1,95% (inactive)
19,Cc1ccccc1CSc1cn(CC(=O)N2CCCCCC2)c2ccccc12,68% (inactive)
20,CCOc1ccc(N2CC(NC(=O)C3CCCCC3)CC2=O)cc1 (configuration not stated),75% (inactive)
21,CCc1ccccc1NC(=O)Cn1nnc(C(=O)NCc2cccc(OC)c2)c1N,70% (inactive)
22,CCc1ccc(-n2nnc(-c3nsc(NC(=O)c4ccccc4Cl)n3)c2C)cc1,15% (active)

row,SMILES,survival
1,CCOC(=O)c1cc2c(=O)n3ccccc3nc2n(CC2CCCO2)c1=NC(=O)c1ccc(C(C)(C)C)cc1 (configuration not stated),59% (inactive)
2,CCc1cccc(CC)c1NC(=O)c1c(C)oc2ccc(O)c(CN3CCCC3)c12,113% (inactive)
3,CC(C)n1cc2c(c1-c1ccccc1Cl)c(=O)n(C)c(=O)n2C,89% (inactive)
4,CCCCN(CC)CCCNC(=O)c1cc2c(=O)[nH]c3ccccc3c2s1,151% (inactive)
5,C/C(=N\NC(=O)c1cc2ccccc2cc1O)c1ccc(N)cc1,70% (inactive)
6,O=C(Nc1ccc(F)cc1)c1csc2c1CCCCC2,63% (inactive)
7,CC(C)c1ccc(OCC(=O)N(Cc2ccc(N(C)C)cc2)C2CCS(=O)(=O)C2)cc1 (configuration not stated),43% (active)
8,CCc1ccccc1Nc1nc2cc(Cl)c(Cl)cc2nc1-n1nc(C)cc1C,89% (inactive)
9,Cn1c(=O)c2c(n3ncnc13)NC(=O)CC2c1cccc(F)c1 (configuration not stated),66% (inactive)
10,Cc1ccc(Cn2ccnc2SCC(=O)Nc2nnc(C)s2)cc1,55% (inactive)
11,Cn1cc(C(c2ccccc2)c2ccc(Cl)s2)c2ccccc21 (configuration not stated),102% (inactive)
12,CCc1ccccc1N(CC)C(=O)c1cc2c(s1)-c1ccccc1OC2,-5% (active)
13,Cc1ccc(NC(=O)CN2C(=O)c3ccccc3Sc3ccc(C(=O)N4CCCC4)cc32)cc1,76% (inactive)
14,Cc1ccc2c(CC(=O)Nc3ccc(S(=O)(=O)N4CCC(C)CC4)cc3)coc2c1,59% (inactive)
15,COc1cccc(C2C(C(N)=O)=C(C)Nc3ncnn32)c1 (configuration not stated),71% (inactive)
16,CCCCNC(=O)CSc1nc2cc3c(cc2c(=O)n1CCCCCC(=O)NCc1ccc(OC)cc1)OCO3,79% (inactive)
17,Cc1cccc(-n2ncc3c(NC4CCCC4)ncnc32)c1,69% (inactive)
18,Cc1c(C(=O)NCc2ccccc2)sc2nc3n(c(=O)c12)CCCCC3,56% (inactive)
19,COc1cc(OC)c(OC)cc1CN1CCN(S(=O)(=O)c2ccc(NC(C)=O)cc2)CC1,79% (inactive)
20,O=C(Nc1ccc(N2CCOCC2)cc1)c1ncn[nH]1,86% (inactive)
21,CCCCNC(=O)CCn1c(=O)c2cccn2c2cccnc21,103% (inactive)
